Results on 40 compounds are retold here after PubChem BioAssay (NCATS).

Results filed as inconclusive are left out. Values without a mark were called inactive. The source made the active and inactive calls. The call rests on the fitted dose curve; in most records, active means well fitted cell-killing curve with a large enough effect; inconclusive means small, poorly fitted or top-dose-only effect, or effect the other way; inactive means no such curve, though single readings can be large or run the other way.
Potency means the concentration at half of the fitted maximal effect.

This test in a line: Quantitative High-Throughput drug screen in 47 multiple myeloma cell lines against the NCATS MIPE library collection: SKMM1_PLB cell viability assay (AID 1919863). Further: nearly all actives have a fitted effect of over 35% in size. On viability: series mostly up to about 46 µM. The settings on record: SKMM1 myeloma viability, CellTiter-Glo ATP, 48 h; viability: hits give low values. The source says: PI: Beverly A. Mock Ph.D.
Laboratory of Cancer Biology and Genetics,
Center for Cancer Research, National Cancer Institute,
National Institute of Health, Bethesda, Maryland
Drug resistance and disease progression are common in multiple myeloma (MM) patients, underscoring the need for new therapeutic combinations. […] We hypothesized that effective combinations would reduce MYC expression and enhance p16 activity. […] These preclinical data identify potentially useful drug combinations for evaluation in drug-resistant MM and reveal potential mechanisms of combined drug sensitivity.
Described herein is the primary MIPE qHTS used to cherrypick compounds. Validated compounds were then further tested for potential synergistic activiy.
[1] Peat TJ, Gaikwad SM, Dubois W, Gyabaah-Kessie N, Zhang S, Gorjifard S, Phyo Z, Andres M, Hughitt VK, Simpson RM, Miller MA, Girvin AT, Taylor A, Williams D, D'Antonio N, Zhang Y, Rajagopalan A, Flietner E, Wilson K, Zhang X, Shinn P, Klumpp-Thomas C, McKnight C, Itkin Z, Chen L, Kazandijian D, Zhang J, Michalowski AM, Simmons JK, Keats J, Thomas CJ, Mock BA. Drug combinations identified by high-throughput screening promote cell cycle transition and upregulate Smad pathways in myeloma. Cancer Lett. 2023 Aug 1;568:216284. doi: 10.1016/j.canlet.2023.216284. Epub 2023 Jun 24. PMID: 37356470; PMCID: PMC10408729.
SEQUENCE No. (e.g., 1, 2, 3, etc.); […] (e.g., Cells, Incubation, Reagent, etc.); VALUE and DESCRIPTION.
1; Cells; 5 uL; white, solid bottom 1536-well Greiner assay plate.
2; Compounds; 23 nL; Kalypsis pin tool (Wako USA) equipped with a 1536-well pin head to transfer to the assay plates.
3; Incubation; 48 hours; 37C incubation.
4; Reagent;5uL; CellTiter Glo (Promega).
5; Detector; 425V; Luminescence; Viewlux PerkinElmer.
NOTES (numbers refer to Sequence numbers above)
1. The cell-based screening methods employed in this study were like those previously published. Briefly, the corresponding myeloma cell lines were screened in 1,536-well plates with 500 cells, 5-uL per well for inhibition of cell viability (assessed by measuring ATP levels with CellTiterGlo).
2. NCATS MIPE 4.0 library of approved and investigational drugs were added using the Kalypsis pin tool. Wells treated with DMSO only for 100% viability and media only for 0% viability were used as controls.
3. The assay plates were covered and incubated for 48 hours in a 37C, 5% CO2 incubator with controlled humidity.
4. After 48 hours, CellTilter-GloTM luminescent substrate mix (Promega) reagent was added to the assay plate and plates we incubated for 5 min at room temperature.
5. Signal was measured as median relative luminescence units on a ViewLux (PerkinElmer) multiplate reader.
[1] Heske CM, Davis MI, Baumgart JT, Wilson K, Gormally MV, Chen L, Zhang X, Ceribelli M, Duveau DY, Guha R, Ferrer M, Arnaldez FI, Ji J, Tran HL, Zhang Y, Mendoza A, Helman LJ, Thomas CJ. Matrix Screen Identifies Synergistic Combination of PARP Inhibitors and Nicotinamide Phosphoribosyltransferase (NAMPT) Inhibitors in Ewing Sarcoma. Clin Cancer Res. 2017 Dec 1;23(23):7301-7311. doi: 10.1158/1078-0432.CCR-17-1121. Epub 2017 Sep 12. PMID: 28899971; PMCID: PMC6636827.
Background: In ATP-based viability assays light output follows the ATP content of the culture.
As a reminder, the viability is a read-out of living cells in per cent, often relative to untreated cells. Regarding `O=C(CCCN1CCC(O)(c2ccc(Cl)cc2)CC1)c1ccc(F)cc1`, the viability was 92.3%. Same read-out and setting: next, `CCOC(=O)C(C)(C)Oc1ccc(Cl)cc1`: 104%. In the case of `CN(Cc1cnc2nc(N)nc(N)c2n1)c1ccc(C(=O)N[C@@H](CCC(=O)O)C(=O)O)cc1`, the Potency is 5.9 µM (active). Still for that read-out and setting: with `CC#C[C@]1(O)CC[C@H]2[C@@H]3CCC4=CC(=O)CCC4=C3[C@@H](c3ccc(N(C)C)cc3)C[C@@]21C` the figure was 4.18 µM (active). Same read-out and setting: with `O=c1[nH]cc(F)c(=O)[nH]1` the figure was 13.2 µM (active). Regarding `CN1C(C(=O)Nc2ccccn2)=C(O)c2ccccc2S1(=O)=O`, the viability is 103%.

As to `Cc1cn([C@H]2C[C@H](N=[N+]=[N-])[C@@H](CO)O2)c(=O)[nH]c1=O`, the viability was 139%. For the compound `Nc1nc2c(ncn2COC(CO)CO)c(=O)[nH]1`, the Potency is 20.9 µM (active). Take `CC[N+](CC)(CC)CCOc1cccc(OCC[N+](CC)(CC)CC)c1OCC[N+](CC)(CC)CC`: the viability was 112%. On to `NCCS(=O)(=O)O`, for which the viability was 109%.

For the compound `Cn1cnc2c1c(=O)[nH]c(=O)n2C`, the Potency is 20.9 µM (active). Same read-out and setting: with `CN(C)C(=O)C(CCN1CCC(O)(c2ccc(Cl)cc2)CC1)(c1ccccc1)c1ccccc1` the figure was 23.5 µM (active). As for `COc1ccc2[nH]cc(CCNC(C)=O)c2c1`, the viability is 123%. In the case of `Cc1cn([C@H]2C=C[C@@H](CO)O2)c(=O)[nH]c1=O`, the viability was 87.6%. Still for that read-out and setting: with `COc1ccccc1OCC(O)CN1CCN(CC(=O)Nc2c(C)cccc2C)CC1` (stereo not given) the figure was 110%. Consider `CS(=O)(=O)CCNCc1ccc(-c2ccc3ncnc(Nc4ccc(OCc5cccc(F)c5)c(Cl)c4)c3c2)o1`, for which the Potency was 23.5 µM (active).

As for `CN(C)CCOC(c1ccccc1)c1ccccc1`, the viability is 119%. Same read-out and setting: with `CC1COc2c(N3CCN(C)CC3)c(F)cc3c(=O)c(C(=O)O)cn1c23` (stereo not given) the figure was 135%. Consider `NC(=O)NO`, for which the Potency was 10.5 µM (active). As to `CC(C(=O)O)c1cccc(C(=O)c2ccccc2)c1` (stereo not given), the viability is 106%.

In the case of `COC(=O)Nc1nc2ccc(C(=O)c3cccs3)cc2[nH]1`, the Potency was 0.0017 µM (active). Same read-out and setting: with `CNCCCC12CCC(c3ccccc31)c1ccccc12` the figure was 18.7 µM (active). On to `Cc1ccccc1N1C(=O)c2cc(S(N)(=O)=O)c(Cl)cc2NC1C` (stereo not given), for which the viability was 117%. As to `CCCCc1oc2ccccc2c1C(=O)c1cc(I)c(OCCN(CC)CC)c(I)c1`, the Potency was 20.9 µM (active).

Regarding `O=C1N(c2ccccc2)c2ccccc2C1(Cc1ccncc1)Cc1ccncc1`, the viability is 122%. Still for that read-out and setting: next, `CN1CCC(=C2c3ccccc3CC(=O)c3sccc32)CC1`: 102%; `CN(CCOc1ccc(NS(C)(=O)=O)cc1)CCc1ccc(NS(C)(=O)=O)cc1`: 109%. `CC12CC3CC(C)(C1)CC(N)(C3)C2`: the viability was 125%. Take `CCOC(=O)Nc1ccc(NCc2ccc(F)cc2)nc1N`: the viability was 134%. On the same count and under the same terms, with `COc1ccccc1N1CCN(CC(O)COc2cccc3ccccc23)CC1` (stereo not given) the figure was 119%. Still for that read-out and setting: next, `CCN1CCCC1CNC(=O)c1cc(S(=O)(=O)CC)c(N)cc1OC` (stereo not given): 121%. As for `O=C(c1ccc(OCCN2CCCCC2)cc1)c1c(-c2ccc(O)cc2)sc2cc(O)ccc12`, the Potency is 26.4 µM (active). Consider `CN(C)CCCN1c2ccccc2CCc2ccc(Cl)cc21`, for which the Potency is 14.8 µM (active). As to `Nc1ccn([C@H]2CC[C@@H](CO)O2)c(=O)n1`, the viability was 109%. In the case of `CC[C@@]1(O)C(=O)OCc2c1cc1n(c2=O)Cc2cc3c(CN(C)C)c(O)ccc3nc2-1`, the Potency is 3.32 µM (active). For the compound `COc1ccc2c(c1)c(CC(=O)O)c(C)n2C(=O)c1ccc(Cl)cc1`, the viability is 128%.

As for `COc1cc2nc(N3CCN(C(=O)C4COc5ccccc5O4)CC3)nc(N)c2cc1OC` (stereo not given), the viability was 137%. With `O=C(Nc1ccc([N+](=O)[O-])cc1Cl)c1cc(Cl)ccc1O`, the Potency is 1.48 µM (active).

As to `NC(CO)C(=O)NNCc1ccc(O)c(O)c1O` (stereo not given), the Potency is 11.8 µM (active). Regarding `CC(C)NCC(O)c1ccc(O)c(O)c1` (stereo not given), the Potency is 16.6 µM (active).
